Z-score data for 15 molecules are collected here from PubChem BioAssay.

A short description of assay [1]: compound effects on lung adenocarcinoma cell viability – A549, calcein-AM fluorescence, 48 h, basal, profiling panel (AID 1162). The note with it: higher = more signal.
Assay [2] in a line: compound effects on differentiated 3T3-L1 adipocyte viability – cell-based, 3T3-L1 adipocytes, calcein-AM fluorescence, 48 h, basal, profiling panel (AID 1163). The note with it: 3T3-L1 adipocytes viability, higher = more signal.
Assay [3] can be described thus: compound effects on hepatocellular carcinoma cell viability – HepG2, calcein-AM fluorescence, 48 h, basal, profiling panel (AID 1164). The settings on record: higher = more signal.
Assay [4] is described as follows: compound effects on multiple myeloma cell viability – MM1S, calcein-AM fluorescence, 48 h, basal, profiling panel (AID 1165).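 Further: viability of MM1S multiple myeloma cells under basal unstimulated conditions.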 The note with it: higher = more signal.
A short description of assay [5]: calcein-AM signal in unstimulated myeloma cells – cell-based, calcein-AM fluorescence, 48 h, PK04 Diversity Set, profiling panel (AID 1166).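 Further: cells grown under basal conditions without added stimulus.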 The note with it: RPMI8226 myeloma viability, higher = more signal.
Assay [6] can be described thus: JC-1 mitochondrial signal, unstimulated HepG2 cells – cell-based, JC-1 fluorescence, 24 h, 100 nL compound, profiling panel (AID 1167). The settings on record: HepG2 mitochondrial potential, higher = more signal.
Assay [7] in a line: JC-1 mitochondrial signal, unstimulated adipocytes – cell-based, JC-1 fluorescence, 3T3-L1 adipocytes, 24 h, 100 nL compound, profiling panel (AID 1168). The settings on record: JC-1 mitochondrial fluorescence, higher = more signal, called active from +8 up or from −8 down.
Assay [8] in a line: JC-1 mitochondrial signal, unstimulated myeloma cells – cell-based, JC-1 fluorescence, RPMI8226, 24 h, 100 nL compound, profiling panel (AID 1169). The note with it: JC-1 mitochondrial potential fluorescence, higher = more signal.
Assay [9] in a line: JC-1 mitochondrial signal, unstimulated MM1S myeloma – cell-based, JC-1 fluorescence, 24 h, 100 nL compound, profiling panel (AID 1170). The settings on record: MM1S mitochondrial potential, higher = more signal.
Assay [10] can be described thus: resazurin metabolic signal in A549 cells – cell-based, resazurin fluorescence, 24 h, PK04 Diversity Set, profiling panel (AID 1171). The note with it: A549 viability, higher = more signal, called active from +8 up or from −8 down. A general note: The colour change of resazurin is a common sign of viable cells or microbes.

The source made the active and inactive calls.
Further: test concentration not given here.

Regarding `C=C(C(=O)CC[C@H](OC(=O)c1cccnc1)c1ccc(OCCO)cc1)C(C)C`, the z-score was -0.328 in assay [1]; 0.165 in [2]; -0.823 in assay [3]; -3.3 in assay [4]; -1.75 in assay [5]; 0.149 in assay [6]. For the same molecule, the z-score in assay [7] is -0.00639 (inactive); in assay [8], -0.634; in [9] it was -1.45; in [10], -0.569 (inactive).
Consider `CO[C@H]1O[C@H](CO)[C@@H](OC(=O)c2ccc(Br)cc2)[C@@H]2OC(=O)[C@H](Cc3cccc(Br)c3)C/C=C/C[C@@H](Cc3cccc(Br)c3)C(=O)O[C@@H]12`, for which the z-score in [1] was -0.0692; in assay [2] it was 1.09; in assay [3], -0.542; in assay [4], -1.82; in [5], -3.5; in assay [6] it was -3.52. In addition, the z-score in assay [7] is -0.442 (inactive); in [8] it was 0.229; in assay [9], -0.698; in assay [10] it was -0.932 (inactive).
As to `CCCCCCCCCCC(O)C1C=CC2C(=O)NC(=O)C2N1Nc1ccccn1` (stereo not given), the z-score in assay [1] is -3.22; in [2] it was -0.964; in [3], -4.08; in assay [4] it was -3.81; in assay [5] it was -4.13; in assay [6], -3.82. The z-score was -0.46 (inactive) in assay [7], -0.944 in [8], -0.657 in assay [9] and -1.5 (inactive) in assay [10].
`Cc1ccc(S[C@]2(C(=O)NCC(C)C)CC(=O)N(C3CCCCC3)[C@@H]2c2ccc(CO)cc2I)cc1`: the z-score was -0.62 in [1]; -0.395 in [2]; -0.885 in [3]; -3.28 in assay [4]; -3.46 in assay [5]; 0.752 in assay [6]. Besides, the z-score in assay [7] was 0.49 (inactive); in [8], -0.947; in assay [9], 0.0655; in [10] it was 1.3 (inactive).
As for `COc1ccc([Si](C)(C)[C@@H]2[C@@H](CC(=O)N(CCO)Cc3ccccc3)O[C@]3(C(=O)N(C)c4c(Br)cc(C)cc43)[C@H]2C)cc1`, the z-score in [1] is -2.07; in assay [2], -0.0228; in assay [3] it was -2.44; in [4], -2.75; in assay [5], -4.38; in assay [6], -2.82. Moreover, the z-score is -0.68 (inactive) in [7], -1.17 in assay [8], -2.11 in assay [9] and -0.99 (inactive) in assay [10].
Turning to `CC(C)(C)OC(=O)CC[C@@]1(C(=O)N2CCCCC2)N=C(c2ccc(OCCCO)cc2)O[C@@H]1c1ccccc1N=[N+]=[N-]`, the z-score was 0.611 in assay [1]; -0.351 in assay [2]; 0.733 in [3]; -0.993 in [4]; -2.16 in assay [5]; 1.52 in assay [6]. Moreover, the z-score in assay [7] is 3.17 (inactive); in assay [8], -1.1; in assay [9] it was -0.993; in assay [10] it was -0.328 (inactive).
Take `CCCC=C(CCC)[C@@H](NS(=O)(=O)c1cccc2cccnc12)c1ccc(C(=O)OC)cc1`: the z-score in [1] was -1.76; in assay [2], -0.0806; in assay [3], -1.38; in assay [4], 0.131; in assay [5] it was -0.0956; in [6] it was -1.52. Also, the z-score in assay [7] was -0.553 (inactive); in assay [8] it was 0.907; in assay [9] it was -1.13; in assay [10], 0.174 (inactive).
For `O=C1NC(=O)C2C1C=CC(C(O)c1ccc(-c3ccccc3)s1)N2Nc1ccccn1` (stereo not given), the z-score was -0.275 in assay [1]; -0.456 in assay [2]; -0.538 in assay [3]; -0.0747 in assay [4]; -0.642 in assay [5]; -1.85 in assay [6]. Further, the z-score in assay [7] was -0.544 (inactive); in assay [8], -0.115; in [9] it was -0.371; in assay [10], -0.842 (inactive).
For the molecule `C[C@H]1ON(c2ccccc2)[C@@H](c2ccccc2)[C@@H]1C(=O)N1C(=O)OC[C@@H]1c1ccccc1`, the z-score is -0.279 in assay [1]; 0.261 in [2]; -0.941 in assay [3]; 0.608 in assay [4]; -0.144 in [5]; -1.24 in assay [6]. Besides, the z-score in assay [7] was 0.46 (inactive); in assay [8], 0.488; in [9] it was -0.127; in assay [10] it was 0.535 (inactive).
As to `COc1cc2c(cc1OC)CN(C(=O)[C@@H]1[C@H]3C(=O)O[C@H](c4ccccc4)[C@H](c4ccccc4)N3[C@H](c3ccc(O)cc3)[C@@]13C(=O)Nc1ccc(C#CCNC(N)=O)cc13)CC2`, the z-score in assay [1] was 0.434; in [2], 0.0878; in [3], -0.659; in [4], 0.454; in assay [5] it was -0.375; in assay [6] it was -1.55. The z-score in assay [7] was -0.628 (inactive); in assay [8], -0.0414; in [9] it was -0.375; in [10], 0.795 (inactive).
With `CC(C)c1ccc(NN2C(C(O)c3cccs3)C=CC3C(=O)N(c4ccccc4)C(=O)C32)cc1` (stereo not given), the z-score in assay [1] was -0.869; in assay [2], -0.986; in assay [3] it was -0.245; in [4] it was -0.639; in assay [5], -0.476; in [6], -2.91. For the same molecule, the z-score in assay [7] was -1.73 (inactive); in [8], 0.183; in assay [9], 0.491; in assay [10], -0.28 (inactive).
On to `Cc1ccc(C(C)CC(O)C2C=CC3C(=O)N(Cc4ccccc4)C(=O)C3N2n2cnnc2)o1` (stereo not given), for which the z-score is -0.732 in [1]; -0.126 in assay [2]; -0.705 in assay [3]; -0.427 in assay [4]; -1.63 in assay [5]; -0.254 in [6]. Besides, the z-score in assay [7] was -1.24 (inactive); in assay [8] it was -0.168; in assay [9], 1.24; in [10], -1.34 (inactive).
Take `C=C(CCCC)/C(=C/C[C@@H](OC(=O)c1ccncc1)c1ccccc1OCCO)c1cc(C(=O)OC)ccc1OC`: the z-score in assay [1] is 0.0198; in assay [2], 0.725; in assay [3], 0.949; in [4], -3.26; in assay [5], -3.93; in [6], 2.84. Besides, the z-score in [7] is -0.188 (inactive); in [8], -0.497; in assay [9], -1.14; in [10] it was 0.17 (inactive).
Consider `O=C(Nc1cc(Br)ccc1C(=O)NCc1cccc(O)c1)c1ccccc1`, for which the z-score in assay [1] was -1.71; in [2], -0.318; in assay [3], -2.25; in [4], -3.11; in assay [5], -2.49; in [6], 0.386. For the same molecule, the z-score is 5.49 (inactive) in [7], -0.226 in assay [8], -1.12 in [9] and -0.326 (inactive) in [10].
As to `CC(C)C[C@@H]1NC(=O)[C@@]23C(=O)N[C@@H](Cc4ccccc4)C2[C@H](C)[C@@]2(C)O[C@H]2C3/C=C/C/C=C\CNC(=O)[C@@H]2CCCN2C1=O` (stereo not given in full), the z-score in assay [1] was -0.486; in assay [2], 0.0971; in [3], -0.809; in assay [4] it was -0.641; in assay [5], 0.219; in [6], -0.00843. Also, the z-score in assay [7] was 0.568 (inactive); in [8], 0.548; in assay [9], -0.491; in assay [10], -0.023 (inactive).
